# Only some compounds are listed: those with a hit (about 19% of all), similar ones and a draw of the others.
# TDP1 block – qHTS Assay for Inhibitors of Tyrosyl-DNA Phosphodiesterase (TDP1). Tyrosyl-DNA phosphodiesterase 1 (Homo sapiens), Q9NUW8. recombinant TDP1, AlphaScreen DNA substrate cleavage. Potency, µM (highest dose often 130 µM), inactives show top-dose activity change, negative = inhibition, hits mostly inhibitors. hit rate 0.28% among 350,000. AID 485290, 2010; further: potency means the concentration at half of the fitted maximal effect; on the % scale 0 is the no-effect control and ±100 the full control effect; nearly all actives have a fitted effect of over 40% in size
# Target sequence (Q9NUW8 whole entry, looked up): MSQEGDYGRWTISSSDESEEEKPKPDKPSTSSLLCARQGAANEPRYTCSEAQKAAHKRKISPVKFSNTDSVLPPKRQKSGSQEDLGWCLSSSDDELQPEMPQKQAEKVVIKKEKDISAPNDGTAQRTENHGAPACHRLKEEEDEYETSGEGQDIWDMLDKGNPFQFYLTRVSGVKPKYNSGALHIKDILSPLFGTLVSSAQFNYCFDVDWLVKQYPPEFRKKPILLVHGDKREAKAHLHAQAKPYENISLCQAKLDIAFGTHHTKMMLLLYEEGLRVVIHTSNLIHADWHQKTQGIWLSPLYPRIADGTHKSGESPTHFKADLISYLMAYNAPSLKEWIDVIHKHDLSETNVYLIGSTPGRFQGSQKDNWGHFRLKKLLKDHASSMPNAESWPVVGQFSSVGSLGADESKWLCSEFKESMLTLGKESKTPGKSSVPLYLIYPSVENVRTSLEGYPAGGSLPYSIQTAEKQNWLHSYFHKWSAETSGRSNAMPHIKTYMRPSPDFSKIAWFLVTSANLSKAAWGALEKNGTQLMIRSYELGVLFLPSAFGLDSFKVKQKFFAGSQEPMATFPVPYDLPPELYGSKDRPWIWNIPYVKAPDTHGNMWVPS
#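 AlphaScreen read-out: signal falls as enzyme removes the 3' tyrosine-FITC from a 5'-biotinylated DNA oligo (15 nM, 5 min, RT). Enzyme was E. coli-made recombinant Tdp1 at 1 nM, exposed to compound for 15 min beforehand; beads 10 ug/ml, 10 min.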
# DT40 TDP1 CPT – qHTS for Inhibitors of human tyrosyl-DNA phosphodiesterase 1 (TDP1): qHTS in cells in presence of CPT; chicken DT40 Tdp1-/-;hTDP1 cells + 20 nM CPT, ATP luminescence, 48 h; Potency, µM (top dose mostly 46.2 µM), inactives show at the top dose activity change, negative = growth inhibition, actives largely listed as inhibitors; hit rate 12% among 420,000; AID 686979, 2013; further: potency means the concentration at half of the fitted maximal effect; on the % scale 0 is the no-effect control and ±100 the full control effect; nearly all actives have a fitted effect of over 55% in size
#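 Chicken DT40 Tdp1-/- cells stably complemented with human TDP1 were seeded at 400 cells/well in medium containing 20 nM camptothecin, exposed to pin-transferred compounds, and grown at 37 °C for at least 48 hr. Viability was read as ATP luminescence.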
# TGFb inhibitor – qHTS for Inhibitors of TGF-b | hit rate 1.2% among 410,000 | HepG2 CAGA-GFP TGF-b/SMAD3 reporter, GFP fluorescence, 18 h; TGF-beta stimulated, 500 pg/mL final | Potency, µM (top dose mostly 46.1 µM), without a hit: at the highest dose activity, negative = inhibition, actives largely listed as inhibitors; further: potency means the concentration at half of the fitted maximal effect; on the % scale 0 is the no-effect control and ±100 the full control effect; nearly all actives have a fitted effect of over 65% in size
#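 Per well, imaged GFP fluorescence of HEPG2 CAGA-GFP cells gives the signal; cells get compound, then TGF-beta (500 pg/mL final), 18 h at 37 degrees C; %Activity versus -TGF-beta and +DMSO controls.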
# TDP1 cell noCPT – qHTS for Inhibitors of human tyrosyl-DNA phosphodiesterase 1 (TDP1): qHTS in cells in absence of CPT | Potency, µM (highest dose often 46.2 µM), inactives show at the top dose activity change, negative = growth inhibition, most hits filed as inhibitors | AID 686978, 2013 | DT40 Tdp1-/- hTDP1 cells, no CPT, ATP luminescence, 48 h | hit rate 15% among 420,000; further: potency means the concentration at half of the fitted maximal effect; on the % scale 0 is the no-effect control and ±100 the full control effect; nearly all actives have a fitted effect of over 55% in size
#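 Chicken DT40 Tdp1-/- cells complemented with human TDP1, screened without camptothecin (DMSO vehicle only), 400 cells/well. Compounds pin-transferred, cells incubated at 37 °C for at least 48 hr. Growth read as ATP-dependent luminescence (CellTiter-Glo, 30 min at RT).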
# IL-1B inflam inh – qHTS for Inhibitors of Inflammasome Signaling: IL-1-beta AlphaLISA Primary Screen | THP-1 LPS/ATP IL-1B secretion, AlphaLISA, 16 h; hits give low values | activity change, % at 57.5 µM | hit rate 4.7% among 360,000 | AID 743279, 2014; in the data active means activity change below about -50%; inconclusive means mostly about -30% to -49%; further: on the % scale 0 is the no-effect control and ±100 the full control effect
#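 THP-1 cells pretreated 1 hr with compounds (up to 57.5 uM final), then stimulated with LPS (250 ng/mL final) plus ATP (1.25 mM final); secreted IL-1B measured by AlphaLISA after 16 hr, decreased signal indicating inhibition.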
# HepG2 tox – qHTS for Inhibitors of TGF-b: Cytotox Counterscreen. HepG2 CAGA-GFP viability, ATP luminescence, 18 h. Potency, µM (top dose mostly 46.1 µM), for inactives: top-dose activity change, negative = cytotoxicity, hits mostly cytotoxic. hit rate 0.76% among 410,000; further: potency means the concentration at half of the fitted maximal effect
#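 HepG2 CAGA-GFP cells (1000/well, DMEM with 1% FBS) received compound, then TGF-beta at 500 pg/mL final, and were incubated 18 hours at 37 degrees C. Viability was read by CellTiter-Glo luminescence. Media-only wells were set as complete cell-killing and DMSO as no toxicity.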
# * = called active by the depositor; ? = inconclusive; . = not tested or not shown. Unless noted, the call rests on the fitted dose curve; in most records, active means well fitted curve in the direction sought with a large enough effect; inconclusive means small, poorly fitted or top-dose-only effect, or another doubt; inactive means no such curve, though single readings can be large; an effect the other way counts as inactive or inconclusive.
SMILES,TDP1 block,DT40 TDP1 CPT,TGFb inhibitor,TDP1 cell noCPT,IL-1B inflam inh,HepG2 tox
CCOC(=O)c1c(C)oc2c1c1c(c3ccccc32)OCN(Cc2ccccn2)C1,13%,?,?,?,-75*,-25%
CN(Cc1ccco1)C(=O)C1CCC(=O)N(CCc2cccc(F)c2)C1 (centres undefined),2%,?,-13%,?,13,0%
O=C(Cc1cccs1)N(CC1CCCO1)C1(C(=O)NC2CCCC2)CCCCC1 (centres undefined),4%,?,-13%,16µM*,-18,-4%
CC(=O)c1ccc(NC(=O)C2CCCN(S(=O)(=O)c3cn(C)cn3)C2)cc1 (centres undefined),4%,-5%,1%,-13%,.,-1%
O=C1C2CCCN2C(c2ccc(F)cc2)N1c1ccc(Cl)cc1 (centres undefined),0%,6%,-6%,-16%,-15,-49%
CCOc1ccc(N(Cc2cc3cc(C)ccc3[nH]c2=O)C(=O)c2cccc(Cl)c2)cc1,-2%,9.2µM*,-6%,?,.,-16%
CC(=O)CSc1ccc(-c2nc3ccccc3[nH]2)cn1,.,10µM*,-1%,8.2µM*,-58*,10µM*
Cc1cc(C(=O)N(C)CC(=O)Nc2ccccc2C(F)(F)F)c(C)o1,2%,16µM*,3%,23µM*,-28,-18%
CCOc1ccc(N2CC(c3nc(-c4cc(OC)c(OC)c(OC)c4)no3)CC2=O)cc1 (centres undefined),7%,?,-32%,26µM*,.,-30%
CSc1ncccc1C(=O)NC(C)CCc1ccccc1 (centres undefined),.,-8%,16%,-21%,-10,-1%
Cc1[nH]c2ccccc2c1/C=C/C(=O)c1ccncc1,.,-9%,13%,-21%,-12,-18%
COc1ccc(N2CCN(Cc3nc4c(c(=O)[nH]c(=O)n4C)n3Cc3ccccc3F)CC2)cc1,4%,-20%,-6%,-5%,.,-10%
CC(=C/c1ccccc1)/C=N/N1CCN(Cc2ccc(C)cc2)CC1,1%,-1%,?,-6%,-15,-29%
CC(C)(C)Nc1nc(-c2ccc3c(c2)CCN3C(=O)C2CC2)cs1,.,?,-1%,?,-7,-18%
COc1ccc2c(c1)OC[C@H]1[C@H]2N2C(=O)c3cc(OC)ccc3NC(=O)[C@@]2(C)[C@H]1c1ccccc1,7%,?,-5%,?,0,-17%
COc1cc(NC(=S)NC(=O)c2ccc(C)cc2C)ccc1NC(=O)c1cccs1,-8%,?,-1%,?,25,-28%
CCc1nn2c(=O)c(S(=O)(=O)Nc3ccc(C(C)C)cc3)c(C)nc2s1,0%,?,-8%,16µM*,12,-9%
O=C(Nc1ccc(F)cc1F)c1ccc2c(O)c(S(=O)(=O)c3ccc(Cl)cc3)c(=O)[nH]c2c1,0%,8%,26%,-3%,.,7%
CCCCC(=O)N(C)c1c(CC)nc2c(OCc3cc(Cl)cc(Cl)c3)cccn12,.,?,?,?,-62*,-76%
CCn1c(-c2ccc(C)cc2)n[nH]c1=S,5%,21µM*,9%,?,13,-5%
O=C(c1cc(-c2ccccc2Cl)nc2ccccc12)N1CCN(c2ccccc2O)CC1,1%,18µM*,-5%,?,-70*,1%
Nc1nonc1C(=Nc1ccc(Br)cc1)NO,9%,26µM*,-3%,?,-21,0%
Cc1sc2ncn(CC(=O)N3CCN(c4ccc(F)cc4)CC3)c(=O)c2c1S(=O)(=O)N1CCCCC1,0%,16µM*,?,16µM*,.,-13%
O=C(NCCN1CCOCC1)c1ccc(Cl)c(Cl)c1,.,24%,0%,4%,6,8%
Cc1cc(=O)[nH]c2nnc(-c3ccc(Br)cc3)n12,.,-22%,4%,-13%,-5,9%
SMILES,TDP1 block,DT40 TDP1 CPT,TGFb inhibitor,TDP1 cell noCPT,IL-1B inflam inh,HepG2 tox
CC1=C(C(=O)OCc2ccc(C)cc2)C(c2ccccc2C(F)(F)F)CC(=O)N1 (centres undefined),2%,23µM*,?,21µM*,.,-48%
OC(c1cccc(CN2CCCCC2)c1)c1ncc(-c2cccc(C(F)(F)F)c2)[nH]1 (centres undefined),.,15µM*,-28%,21µM*,-10,-37%
Cn1c(=O)c2c(-c3ccc(Cl)cc3)n(CCc3ccccc3)cc2n(C)c1=O,14%,?,?,23µM*,.,-27%
CC(O)(c1ccc(F)c(F)c1)c1nc(-c2cc3ccccc3o2)cs1 (centres undefined),.,?,?,15µM*,6,-55%
Cc1ccc(C(=O)CC(=O)c2cc(Cl)ccc2O)cc1,5%,6.5µM*,?,4.6µM*,43,-62%
CCn1c(SCC(=O)N2CCc3ccccc3C2)nc2sc(C)c(C)c2c1=O,3%,?,-10%,21µM*,15,-19%
O=C(Nc1ccc(F)cc1F)c1csc(-c2ccccc2)n1,-1%,1%,-18%,-13%,0,-11%
Cc1cccc(N2CCN(C(=O)CS(=O)(=O)c3cccc4nsnc34)CC2C)c1 (centres undefined),10%,?,-9%,?,.,-14%
Cc1ccc(-c2nc(CSCC(=O)N3CCN(c4ccccn4)CC3)c(C)o2)cc1,0%,18µM*,?,21µM*,-16,1%
CCOC(=O)c1ccc(NC2=CC(=O)C(=O)c3ccccc32)cc1,6%,23µM*,?,23µM*,9,-22%
CCCCN(CC)CCNC(=O)c1cc2c(C)nc3ccccc3c2o1,3%,16µM*,-12%,23µM*,-22,-29%
CCCC(=O)OC1=C(C(C)=O)N(Cc2ccccc2)S(=O)(=O)c2ccccc21,1%,?,14%,?,.,-10%
O=C(O)c1cccc(Nc2nc(N3CCOCC3)nc(N3CCOCC3)n2)c1,4%,?,1%,-18%,-1,-4%

# Bioassay records from PubChem BioAssay.
